In PubChem BioAssay (NCI) one finds growth inhibition data, which are given here for 21 molecules.

Assay [1] is described as follows: NCI Yeast Anticancer Drug Screen. Data for the rad50 strain (AID 155).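 Further: 0% = growth of vehicle-only cultures of the same strain.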 The conditions noted are these: S. cerevisiae rad50 strain growth inhibition; at 50.0 µM; hits give high values. In outline: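 Genetically altered yeast (DNA repair pathway); compound treatment; growth inhibition vs vehicle ctrl.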
The nature of assay [2]: NCI Yeast Anticancer Drug Screen. Data for the mec2-1 strain (AID 157). The conditions noted are these: S. cerevisiae mec2-1 strain, at 50.0 µM, hits give high values. In outline:
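Vehicle-treated cultures served as reference for growth inhibition of compound-exposed mec2-1 yeast.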

A short description of assay [3]: NCI Yeast Anticancer Drug Screen. Data for the sgs1 mgt1 strain (AID 161).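 Further: 0% = growth of cultures given vehicle only.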 The conditions noted are these: S. cerevisiae sgs1 mgt1 strain, at 50.0 µM, hits give high values. In outline:
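Genetically altered yeast, compound exposure, growth inhibition relative to vehicle.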

Assay [4] is described as follows: NCI Yeast Anticancer Drug Screen. Data for the cln2 rad14 strain (AID 165).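 Further: 0% = growth equal to vehicle treated cultures.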 Conditions: S. cerevisiae cln2 rad14 strain, at 50.0 µM, hits give high values. In outline: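 Each compound was tested on cln2 rad14 yeast. Inhibition of growth was calculated against vehicle-exposed controls.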
Assay [5] in a line: NCI Yeast Anticancer Drug Screen. Data for the bub3 strain (AID 167). The conditions noted are these: S. cerevisiae bub3 mutant strain, at 50.0 µM, hits give high values. In outline:
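Yeast carrying a defined mutation is treated with each compound, and growth is compared with that of vehicle-exposed cells to give inhibition.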

Assay [6] is described as follows: NCI Yeast Anticancer Drug Screen. Data for the mlh1 rad18 strain (AID 175). The conditions noted are these: S. cerevisiae mlh1 rad18 strain growth inhibition; at 50.0 µM; hits give high values. In outline: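 Vehicle-treated cultures served as the reference for growth inhibition in a yeast strain carrying DNA damage repair alterations exposed to each compound.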

Compounds without any hit were thinned out: in the full panel of roughly 79,000, 15% have a hit. Unmarked numbers belong to inactive results. The source made the active and inactive calls. No stated cut-off is given here; in the data, active means growth inhibition above about 70%; inactive means the rest.

As to `COc1cc(-c2cc(OC)c(N)cc2Br)c(Br)cc1N`, the growth inhibition is 38.8% in assay [1]; 17.2% in assay [2]; 60.6% in assay [3]; 49.9% in assay [4]; 54.4% in assay [5]; 35.9% in assay [6].
As for `CC(=O)C1(SCCO)CCC2C3CCC4=CC(=O)CCC4(C)C3CCC21C` (stereo unspecified), the growth inhibition is 91.8% (active) in assay [1]; 69.8% in assay [2]; 97% (active) in assay [3]; -3.35% in assay [4]; 41.1% in assay [5]; 77.2% (active) in assay [6].
Regarding `CCCCCCC(C)OC(C)=O` (stereo unspecified), the growth inhibition is -15.6% in assay [1]; -44.5% in assay [2]; -2.55% in assay [3]; -20% in assay [4]; -3.5% in assay [5]; -13.8% in assay [6].
Turning to `CC1/C(=N\Nc2ccc([N+](=O)[O-])cc2[N+](=O)[O-])CCC2C1(C)CCC1C2(C)CCC2(C)C3CC(C)(C)CCC3(C)CCC12C` (stereo unspecified), the growth inhibition in assay [1] is -5.8%; in assay [2], -9.1%; in assay [3] it was 9.8%; in assay [4], -16.6%; in assay [5] it was 13.2%; in assay [6], 6.25%.
On to `CN(C)CCCN1CCC2(CCC(C(C)(C)C)CC2)CC1`, for which the growth inhibition is 40% in assay [1]; -16.1% in assay [2]; -0.3% in assay [3]; -19.1% in assay [4]; -31.2% in assay [5]; 49.8% in assay [6].
With `CCCCCC(=O)OC`, the growth inhibition was 4.75% in assay [1]; -8.15% in assay [2]; -28.4% in assay [3]; -17.1% in assay [4]; -11.2% in assay [5]; 10.8% in assay [6].
Consider `Oc1cc(-n2cccn2)c(O)cc1-n1cccn1`, for which the growth inhibition in assay [1] was 23.1%; in assay [2], -4.75%; in assay [3] it was 15.3%; in assay [4], 5.25%; in assay [5], 12.2%; in assay [6], -39%.
As to `Cc1nc[nH]c(=O)c1N`, the growth inhibition was 0.55% in assay [1]; -1.75% in assay [2]; 9.2% in assay [3]; 0.9% in assay [4]; 7.75% in assay [5]; -4.85% in assay [6].
In the case of `O=C=Nc1cc(Cl)ccc1Cl`, the growth inhibition in assay [1] is 38.5%; in assay [2] it was 21.8%; in assay [3], 17.4%; in assay [4], -24.4%; in assay [5] it was 7.95%; in assay [6], 28.9%.
For the molecule `COc1ccc(C2c3cc4c(cc3OC3(O)CCCC(=O)C23)OCO4)cc1` (stereo unspecified), the growth inhibition in assay [1] was -13.2%; in assay [2], 15.3%; in assay [3], 4.55%; in assay [4], -39.3%; in assay [5], 20.6%; in assay [6] it was -7.4%.
With `O=C(O)CCC(=O)Nc1ccccc1C(=O)O`, the growth inhibition in assay [1] is -1.15%; in assay [2] it was 11.8%; in assay [3], -8.15%; in assay [4] it was 0.15%; in assay [5], 5.6%; in assay [6] it was -4.5%.
`COc1ccc2ccc3[nH]c4c(C)cnc(NCCCN(C)C)c4c3c2c1`: the growth inhibition was 34.8% in assay [1]; 43.2% in assay [2]; 55.9% in assay [3]; 18.9% in assay [4]; 45.9% in assay [5]; 29.1% in assay [6].
As to `CC(C)N(C)c1ncnc2c1cnn2C`, the growth inhibition in assay [1] was -1.55%; in assay [2], -2.85%; in assay [3], -3.95%; in assay [4] it was -14.8%; in assay [5], 1.75%; in assay [6] it was -14%.
Turning to `CN1C(=O)NC(=O)C1(C)C=O` (stereo unspecified), the growth inhibition in assay [1] was 2.8%; in assay [2], 0.9%; in assay [3] it was -2.7%; in assay [4], 5.95%; in assay [5], 10.9%; in assay [6] it was -12.1%.
On to `O=[N+]([O-])c1nccn1CC(O)CN1CCCCC1` (stereo unspecified), for which the growth inhibition in assay [1] was 5.95%; in assay [2], -1.15%; in assay [3], 16.8%; in assay [4], -4.85%; in assay [5], -7.85%; in assay [6] it was 18.9%.
For `CC(=O)c1cnn(C(N)=O)c1C`, the growth inhibition in assay [1] is -42.6%; in assay [2] it was -18.5%; in assay [3], -23.7%; in assay [4], -46.5%; in assay [5] it was 13.5%; in assay [6] it was -5.75%.
On to `CN1C/C(=C\c2ccc(N(C)C)cc2)C(=O)/C(=C/c2ccc(N(C)C)cc2)C1`, for which the growth inhibition in assay [1] was -17.6%; in assay [2], -8.05%; in assay [3], -2.2%; in assay [4], -1.35%; in assay [5], 4.05%; in assay [6], -9.85%.
Regarding `Cn1ccccc1=O`, the growth inhibition in assay [1] was 36.8%; in assay [2], -26.7%; in assay [3], -8.55%; in assay [4] it was -56.5%; in assay [5] it was 3.4%; in assay [6], 27.2%.
For `CCCCCOC(C)(OCCCCC)OCCCCC`, the growth inhibition in assay [1] is 7%; in assay [2], 13.6%; in assay [3], -4.2%; in assay [4], 2.8%; in assay [5], 9.6%; in assay [6], 7.5%.
On to `CCCCCc1c2c(c(CCCCC)c3c1-c1cccc4cccc-3c14)-c1ccc(C)cc1C2`, for which the growth inhibition was -29.7% in assay [1]; -9.95% in assay [2]; -30.9% in assay [3]; -18.1% in assay [4]; -0.3% in assay [5]; -19.4% in assay [6].
With `Cc1ccc2nc[nH]c(=O)c2c1`, the growth inhibition in assay [1] is -1.1%; in assay [2] it was 13.3%; in assay [3] it was 7.85%; in assay [4] it was -70.6%; in assay [5], 19.4%; in assay [6] it was -12.8%.
